High-throughput results: PubChem, National Center for Advancing Translational Sciences (NCATS)
HCV inhibitor: blocks hepatitis C virus; Potency, µM (doses to about 41.8 µM), inactives show top-dose activity change, negative = inhibition, hits mostly inhibitors; Huh7.5.1 HCVcc-Cre infection, luciferase reporter, 44 h; hit rate 3.4% among 340,000; active = well fitted inhibition curve with a large enough effect; inconclusive = small, poorly fitted or top-dose-only effect, or another doubt; inactive = no such curve, though single readings can be large or run the other way; note: potency is the fitted concentration of half-maximal effect
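HCVcc-Cre virus at an moi near 0.5 was added right after compound to cells cultured 4 h from seeding (1,000 cells/well). Luciferase activity was determined 44 h later, 15 min after substrate addition at RT.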
Lassa entry inh: inhibitors of Lassa virus binding or cell entry | hit rate 1.2% among 300,000 | Lassa virus pseudotype entry inhibition, cell reporter | Potency, µM (titrated, usually from 37.9 µM), inactives show top-dose activity change, negative = inhibition, hits mostly inhibitors; calls by dose curve; tested in HEK293 cells; note: potency is the fitted concentration of half-maximal effect; nearly all actives have a fitted effect of over 50% in size
HCMV inh: human cytomegalovirus inhibition. HFF cells, HCMV-luciferase reporter, 72 h; active compounds read low. activity change, negative = inhibition, % at 57.5 µM. hit rate 4.5% among 410,000. AID 1259415; in the data active = activity change below about -60%; inconclusive = no clear call, values can overlap the other calls; inactive = above about -39%
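Compounds were evaluated in HFFs infected with an HCMV luciferase reporter virus (MOI 1 PFU/cell). Luciferase in lysates collected 72 h post infection served as the replication measure.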
Vaccinia Venus: inhibitors of vaccinia virus (Venus reporter); Vaccinia virus Venus reporter expression, fluorescence; Potency, µM (series often up to 36.5 µM), for inactives: at the top dose activity change, negative = inhibition, usual class: inhibitors; hit rate 0.46% among 330,000; AID 720580; calls by dose curve; tested in A549 cells; note: potency is the fitted concentration of half-maximal effect; nearly all actives have a fitted effect of over 30% in size
Marburg entry inh: inhibitors of Marburg virus binding or cell entry; Potency, µM (series often up to 37.8 µM), without a hit: at the highest dose activity change, negative = inhibition, usual class: inhibitors; AID 540276; Marburg virus pseudotyped entry inhibition, cell reporter; hit rate 1.8% among 300,000; calls by dose curve; tested in HEK293 cells; note: potency is the fitted concentration of half-maximal effect
VACV mCherry inh: inhibitors of vaccinia virus infection (mCherry reporter signal). Vaccinia virus mCherry reporter infection, fluorescence. Potency, µM (doses to about 36.5 µM), for inactives: at the top dose activity change, negative = inhibition, most hits filed as inhibitors. hit rate 0.63% among 310,000. AID 720579; calls by dose curve; tested in A549 cells; note: potency is the fitted concentration of half-maximal effect; nearly all actives have a fitted effect of over 35% in size
* marks the source's active call; other numbers are inactive results; i = inactive; ? = inconclusive; . = not tested or not shown; [ ] = dose if it differs, or a comment. Only some compounds are listed: those with a hit (about 7.8% of all), similar ones and a draw of the others. % is set by controls: 0 for no effect and ±100 for the full control effect.

SMILES | HCV inhibitor | Lassa entry inh | HCMV inh | Vaccinia Venus | Marburg entry inh | VACV mCherry inh
O=C(NC1=C(NC2CCS(=O)(=O)C2)C(=O)c2ccccc2C1=O)c1ccccc1 (centres undefined) | ? | . | -99.5* | . | . | .
CC#CC#Cc1cccc(=O)o1 | ? | . | -88.9* | -19.8% | . | -19.2%
O=C(/C=C/c1ccc(F)cc1)NCC1Cc2cccc(-c3ncccn3)c2O1 (centres undefined) | . | . | . | -8.0% | . | -18.0%
CN1CCN(C(CNC(=O)Nc2ccc(Cl)cc2)c2ccc(F)cc2)CC1 (centres undefined) | ? | . | -25.2 | . | . | .
C(=N\Nc1nccc(-c2cccnc2)n1)/c1ccccc1 | 12.9% | . | -1.1 | . | . | .
COc1cccc(-c2cc3c(c(OC)c2)OCCN(Cc2ccccc2O)C3)n1 | . | . | . | -8.9% | . | i
Cc1ccc(-c2nnc(NC(=O)CCS(=O)(=O)c3ccc(F)cc3)o2)c(C)c1 | 4.8% | -22.4% | 4.2 | -14.9% | ? | -21.4%
CC(C)(C)C(C(=O)NC1CCCC1)N1CCN(c2ncccc2C#N)CC1 (centres undefined) | . | . | 0.7 | -10.1% | . | 7.3%
CC(=O)c1cn(CCOc2ccc(F)cc2)c2ccccc12 | 12.6µM* | . | 8.6 | . | . | .
CCn1cnc2cc(NCc3nc4ccccc4n3C)ccc21 | 7.4% | ? | 96.6 | -6.2% | ? | i
O=C(NCc1cccs1)c1nc2c(nnn2Cc2ccccc2Cl)c(=O)[nH]1 | 5.01µM* | 11.2µM* | -102.3* | 7.08µM* | ? | ?
CCN(CC)CCN1C(=O)C(=O)/C(=C(/O)c2c(C)[nH]c(C(=O)OC)c2C)[C@@H]1c1cccc(OC)c1 | . | . | . | . | 24.0% | .
CCCCN1CC(c2nc3ccccc3n2CCCCOc2cc(C)ccc2C)CC1=O (centres undefined) | . | 7.7%[46.1 µM] | 25.0 | -16.7% | ? | i
CC(C)(C)c1cc(/C=C2\NC(=O)NC2=O)cc(C(C)(C)C)c1O | ? | . | -82.8* | . | . | .
O=C(OCC(=O)c1c[nH]c2ccccc12)c1ccc([N+](=O)[O-])s1 | ? | -9.6%[46.1 µM] | 14.2 | -17.5% | 1.8% | ?
COc1ccc(-c2noc(CNS(=O)(=O)c3ccc(Br)cc3)n2)cc1OC | . | 22.2%[46.1 µM] | -10.3 | -7.6% | -18.6%[46.1 µM] | -13.7%
COC(=O)c1ccc(NC(=O)CC2C(=O)N(c3cccc(OC)c3)C(=O)N2Cc2cccs2)cc1 (centres undefined) | . | ? | -25.6 | -3.9% | . | -4.2%
O=C(N/N=C/c1cccnc1)c1cccc(Br)c1 | 18.5% | . | 11.4 | . | . | .
CCOc1ccc(N2CC(O)(c3cccs3)[N+]3=C2CCCC3)cc1 (centres undefined) | -6.6% | -1.1% | -9.3 | -1.4% | 5.62µM* | -4.9%
Cc1nnc(SCC(=O)Nc2cccc(S(=O)(=O)N(C)c3ccccc3)c2)s1 | 7.08µM* | -5.6% | -6.2 | -21.5% | -19.5% | -4.2%
Cc1[nH]c2ccc(C(=O)OC(C)C(=O)NC3(C#N)CCCCC3)cc2c1C (centres undefined) | 14.1µM* | ? | -24.5 | -15.3% | ? | -7.3%
CCOc1ccccc1Nc1cc(C)c2cccc(C)c2n1 | 7.94µM* | -10.8%[46.1 µM] | 37.2 | -13.1% | ? | -11.1%
NC(=O)c1sc2nc(-c3ccccc3)c3c(c2c1N)CCCC3 | -21.6% | . | -60.6* | . | . | .
O=C(Nc1cccc(Cl)c1)c1ccc(F)c(S(=O)(=O)NCc2cccs2)c1 | ? | ? | -92.8* | ? | ? | -18.5%
C=CCn1c(SCC(=O)c2cccs2)nc2sc(CC)cc2c1=O | 3.16µM* | ? | ? | . | ? | .
COc1ccc(NS(=O)(=O)c2c(F)cccc2F)cc1S(=O)(=O)N1CCOCC1 | 6.7% | 10.1% | 11.0 | 2.3% | 24.0% | -12.3%
O=S(=O)(c1ccc(Br)cc1)c1nnn2c1nc(Nc1cccc(C(F)(F)F)c1)c1sccc12 | . | -17.9%[46.1 µM] | 1.4 | -22.3% | . | -0.7%
Nc1nc(Nc2ccccc2)nc(NCc2ccco2)c1[N+](=O)[O-] | ? | -19.6% | -28.2 | ? | ? | -25.8%
O=C1/C(=C/c2ccc(Br)cc2)Oc2cc(O)ccc21 | -5.1% | 20.0%[46.1 µM] | 0.0 | -3.1% | ? | -6.3%
